# High-throughput results (PubChem)
# TTR transcr act: TTR transcription activation, primary screen; SH-SY5Y TTR promoter Gaussia luciferase, luminescence; 100% = recombinant luciferase protein wells; activation, % at 16.7 µM; 92,000 compounds, 1.3% hits; AID 1117267;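 active means activation above the mean of all tested compounds plus 3 SD, cut at about 9.5% in these data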;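 further: cells exposed to compounds for one day before reading; 0% = median of all test compound wells on the plate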
# TTR inh HuH7: HuH7 TTR transcription inhibition, counter-screen. inhibition, % at 16.7 µM. HuH7 TTR promoter-Gaussia luciferase reporter, luminescence. 1,100 compounds, 4% hits. shares compounds with TTR transcr act;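 active means average inhibition above the solvent-only control wells' mean plus 3 SD, cut at about 15% in these data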;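 further: 0% = cells with DMSO only and 100% = cells with inhibitor control FD; inhibitors lower well luminescence so higher value means more inhibition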
# TTR act confirm: confirmation of human transthyretin transcription activators; shares compounds with TTR transcr act; SHSY5Y TTR promoter Gaussia luciferase, luminescence; 100% = purified Lucia enzyme wells, no cells; activation, % at 16.7 µM; 1,100 tested, under 10 active; AID 1117280;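 active means mean activation above a set limit taken from the earlier primary screen, cut at about 11% in these data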;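 further: 0% = DMSO-treated cells and 100% = recombinant Lucia luciferase without cells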
# Active calls of the source: *. The full list was thinned out, with hits kept by preference.
SMILES,TTR transcr act,others
COc1ccccc1NC(=O)Nc1ncccc1C,-2,
CC(NC(=O)COc1cccnc1[N+](=O)[O-])c1ccc(F)cc1 (stereo not drawn),-1,
CC1=C(C(=O)Nc2ccc(C)cc2)C(c2ccc(N(C)C)cc2)NC(=O)N1 (stereo not drawn),1,
Cc1ccc(C(=O)N/N=C/c2ccc(N3CCOCC3)cc2)c(C)c1,-1,
O=C(Nc1cccc(S(=O)(=O)N2CCOCC2)c1)c1cn(-c2ccccc2)nc1-c1ccc(F)cc1,-1,
COc1ccc(C2C(C(=O)c3ccccc3)=C(C)Nc3nc4ccccc4n32)cc1OC (stereo not drawn),0,
CC(C)Oc1ccc(C(=O)NNC(=O)c2ccccc2C(=O)O)cc1,2,
COCCCn1c(=O)cc(C)[nH]c1=S,0,
O=S(=O)(Nc1ccc(-n2cccc2)cc1)c1ccc(Cl)cc1Cl,6,
C#CCOCCOCCOCCNc1nc(N2CCN(C(=O)[C@H]([C@@H](C)O)n3cc(CCCCN)nn3)CC2)nc(N2CCN(C(=O)[C@H]([C@@H](C)CC)n3cc(CCCN=C(N)N)nn3)CC2)n1,7,
COc1ccc([C@H]2CC(=O)C[C@@H](CCn3cc(-c4ccccn4)nn3)O2)cc1,1,
CCC(=O)OC1CSc2nc3ccccc3n2C1 (stereo not drawn),3,
O=C(N/N=C\C=C\c1ccco1)c1cncc(Br)c1,13*,TTR inh HuH7=-2;TTR act confirm=0
COc1ccc(Cl)cc1CN1CCOCC1,0,
Cc1cccc(C)c1NC(=O)c1cccc(C(=O)Nc2c(C)cccc2C)n1,2,
Cc1ccc(C(=O)N2CCC(C)CC2)cc1NC1=NC2CS(=O)(=O)CC2S1 (stereo not drawn),3,
COc1cc(Cl)c(C)cc1NC(=O)CSc1nc2ccccc2o1,2,
O=C(Nc1ccc(Cl)cc1)OC(CN1CCCCC1)C(F)(F)F (stereo not drawn),-4,
COCCSc1ccccc1C(=O)N1CCCC(C)C1 (stereo not drawn),21*,TTR inh HuH7=-26;TTR act confirm=0
O=C(O)Cn1nc(-c2ccccc2)c2ccccc2c1=O,0,
Cc1sc2ncnc(Nc3ccc(N4CCOCC4)cc3)c2c1-c1ccccc1,-1,
COc1cc(-c2cc(C(=O)O)c3cc4c(cc3n2)OCCO4)cc(OC)c1OC,2,
O=C(NC(=O)N1CCCC1)c1csnn1,2,
COc1cccc(C(=O)COc2ccccc2N2C(=O)C3C4C=CC(C4)C3C2=O)c1 (stereo not drawn),-1,
COC(=O)[C@]1(CC(C)C)N[C@H](c2ccc(SC3CCCCC3)c(OC)c2)[C@@H]2C(=O)N(C)C(=O)[C@@H]21,0,
SMILES,TTR transcr act,others
Cc1ccc2c(c1)[C@H]1[C@H](CO2)[C@H](c2ccccc2)[C@]2(C)C(=O)Nc3ccccc3C(=O)N12,2,
CN(C)/C=N/c1nc2ncc(-c3ccc(Cl)cc3)c(/N=C/N(C)C)n2n1,-2,
C/C(=N/NC(=O)c1cccs1)c1cccs1,1,
Cc1ccc(CC(=O)NC2CCCc3ccccc32)cc1C (stereo not drawn),-1,
C[C@H](CO)N1C[C@H](C)[C@@H](CN(C)S(=O)(=O)c2cccs2)Oc2ccc(NC(=O)Nc3ccc(C(F)(F)F)cc3)cc2C1=O,-6,
Cc1ccc(C(=O)OCC(=O)NC2CCCc3ccccc32)o1 (stereo not drawn),18*,TTR inh HuH7=-9;TTR act confirm=0
CC(C)(C)C(=O)Nc1nc(NC(=O)C(C)(C)C)nc(-c2ccccc2Cl)n1,10*,TTR inh HuH7=0;TTR act confirm=-1
CN(c1ccccc1)c1ncccn1,0,
COc1ccc(CCN=C(N)NS(=O)(=O)c2ccc(C)c(C)c2)cc1OC,1,
Cc1cc(C)c2c(=O)n3c(nc2c1)C(Cc1ccc(O)cc1)NC(=O)c1cccnc1-3 (stereo not drawn),-2,
Clc1ncccc1-c1nnn(-c2ccccc2)n1,0,
COc1ccc(Nc2nc(Cl)nc(Nc3ccc(OC)cc3)n2)cc1,-2,
CC(CCN1C(N(C)C)=NC[C@@H]1C)c1ccccc1 (stereo partly drawn),1,
COc1ccc(O)c(/C=N/NC(=O)CSc2nnc(C)n2-c2ccccc2)c1,11*,TTR inh HuH7=-17;TTR act confirm=1
CCCNC(=O)C1(C)CCCN(Cc2ccc(-c3ccccc3)o2)C1 (stereo not drawn),2,
O=C(CCn1ccc([N+](=O)[O-])n1)NC1CCCCCC1,1,
COc1ccc(-c2nnc(SCC(=O)N3CCc4ccccc4C3)o2)cc1,2,
O=C(COc1ccc(Cl)cc1)NCc1nnc(SCC(=O)NCc2ccc3c(c2)OCO3)o1,-1,
O=C(NCCC(=O)N1CCN(S(=O)(=O)c2ccccc2)CC1)c1ccc(Br)cc1,0,
CCOc1ccccc1NC(=O)CN(C)S(=O)(=O)c1ccc2[nH]c(=O)oc2c1,12*,TTR inh HuH7=-21;TTR act confirm=0
CCOC(=O)Nc1sc(NS(=O)(=O)c2ccccc2)nc1C,10*,TTR inh HuH7=-19;TTR act confirm=2
Cc1ccc(CN(C)C(=O)CN2C(=O)NC3(CCCC3)C2=O)o1,0,
CCOC(=O)C(NCc1ccc2c(c1)OCO2)(NC(=O)c1ccccc1)C(F)(F)F (stereo not drawn),0,
O=c1cc(-c2ccccc2)nc2cc(-c3ccc(F)cc3)[nH]n12,1,
O=C(O)c1ccccc1Nc1ccc([N+](=O)[O-])cc1C(=O)O,1,
SMILES,TTR transcr act,others
Cc1ccccc1NC(=O)C1C2CCC(O2)C1C(=O)O (stereo not drawn),2,
CN(C)CC(CCC(CN(C)C)C(O)(c1ccccc1)c1ccccc1)C(O)(c1ccccc1)c1ccccc1 (stereo not drawn),11*,TTR inh HuH7=53*;TTR act confirm=0
Cc1ccc(OCC(=O)NC(=S)Nc2ccc(Br)cn2)cc1,20*,TTR inh HuH7=-10;TTR act confirm=-1
CC1CCCC(n2cnc3cc(C(=O)O)ccc32)C1C (stereo not drawn),-1,
C[C@@H]1CN([C@H](C)CO)C(=O)CCCn2nncc2CO[C@H]1CN(C)C(=O)c1ccccc1,2,
CC(NC(=O)[C@H](C)NC(=O)c1ccco1)c1ccc(S(N)(=O)=O)cc1 (stereo partly drawn),-1,
CC(C)Cn1c(SC(C)C(=O)Nc2ccc(N3CCOCC3)cc2)nc2ccccc21 (stereo not drawn),-2,
Cc1ccc(C2C(C#N)=C(N)N(N(C)C)C3=C2C(=O)CCC3)cc1 (stereo not drawn),1,
CCOc1ccc(NC(=O)CN2CCN(CC(=O)Nc3ccccc3OC)CC2)cc1,-2,
COc1ccc(C)cc1NC(=O)c1cc2ccccc2o1,-1,
CCC(C)NC(=O)Cn1c(=O)sc2ccccc21 (stereo not drawn),3,
Cc1cccc(/C(N)=N/OC(=O)COc2ccc(Cl)c(C)c2)c1,11*,TTR inh HuH7=-10;TTR act confirm=-1
N#Cc1cccc(NC(=O)CN2NS(=O)(=O)c3ccccc3C2=O)c1,11*,TTR inh HuH7=-12;TTR act confirm=-1
CCc1ccc2[nH]c(=O)c(CN(Cc3ccco3)C(=S)NCC3CCCO3)cc2c1 (stereo not drawn),12*,TTR inh HuH7=-24;TTR act confirm=2
Fc1ccc(Cn2cc(C(=S)N3CCOCC3)c3ccccc32)cc1,-2,
